According to ChEMBL document CHEMBL3988442, “University of Dundee, Small-Polar-MMV Screening Library” (2021):
For some of these results: Measured potencies and affinities stand elsewhere.

What was measured:
Set-up in all cases: scale not given: direction of the effect not stated beside the values
[1] = biological target: Protein translocase subunit SecA (Escherichia coli (strain K12)) (UniProt P10408); test: Assay to Identify E. coli SecA ATPase Inhibitors; assay type: functional; details: 30 µM
[2] = biological target: T1, Ubiquitin-activating enzyme e1, putative (Leishmania donovani (strain BPK282A1)) (UniProt E9BSI1); test: Leishmania donovani Ubiquitin Activating Enzyme (LdE1); assay type: functional; details: 30 µM
T1 sequence (whole entry): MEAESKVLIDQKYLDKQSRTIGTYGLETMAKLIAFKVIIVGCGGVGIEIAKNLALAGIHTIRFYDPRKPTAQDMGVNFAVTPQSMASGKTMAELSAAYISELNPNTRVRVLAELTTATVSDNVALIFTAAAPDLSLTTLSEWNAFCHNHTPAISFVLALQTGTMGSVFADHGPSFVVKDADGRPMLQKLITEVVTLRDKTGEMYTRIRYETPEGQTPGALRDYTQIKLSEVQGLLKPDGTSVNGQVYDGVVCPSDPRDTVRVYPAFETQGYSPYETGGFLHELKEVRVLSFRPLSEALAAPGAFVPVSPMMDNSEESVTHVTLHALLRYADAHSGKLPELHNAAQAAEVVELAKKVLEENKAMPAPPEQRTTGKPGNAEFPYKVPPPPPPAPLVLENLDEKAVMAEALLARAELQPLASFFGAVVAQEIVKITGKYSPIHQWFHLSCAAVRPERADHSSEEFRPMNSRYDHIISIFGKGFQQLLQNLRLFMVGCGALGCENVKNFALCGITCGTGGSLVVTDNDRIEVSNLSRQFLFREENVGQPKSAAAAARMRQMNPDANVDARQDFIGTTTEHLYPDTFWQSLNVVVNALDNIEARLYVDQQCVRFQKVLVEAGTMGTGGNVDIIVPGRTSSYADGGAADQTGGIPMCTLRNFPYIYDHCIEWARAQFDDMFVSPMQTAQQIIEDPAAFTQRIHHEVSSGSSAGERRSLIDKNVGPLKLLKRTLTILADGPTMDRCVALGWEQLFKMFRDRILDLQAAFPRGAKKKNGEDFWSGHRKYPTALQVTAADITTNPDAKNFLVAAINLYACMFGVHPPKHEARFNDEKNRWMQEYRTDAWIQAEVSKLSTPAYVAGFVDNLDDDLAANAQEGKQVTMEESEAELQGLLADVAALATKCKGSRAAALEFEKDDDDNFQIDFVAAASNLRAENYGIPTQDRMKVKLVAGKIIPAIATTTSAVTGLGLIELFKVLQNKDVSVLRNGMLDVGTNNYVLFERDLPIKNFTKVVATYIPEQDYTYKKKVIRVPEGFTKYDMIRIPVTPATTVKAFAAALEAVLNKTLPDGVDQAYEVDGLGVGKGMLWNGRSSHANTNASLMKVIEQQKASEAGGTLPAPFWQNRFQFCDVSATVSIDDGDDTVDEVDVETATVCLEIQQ

[3] = biological target: Sialic acid-binding Ig-like lectin 9 (Homo sapiens) (UniProt Q9Y336); test: Hs-Siglec9 ALPHAscreen SOP 20170721; details: 10 µM
[4] = system: Trypanosoma cruzi; test: Trypanosoma cruzi phosphomannomutase and mannose-1-phosphate guanylyltransferase assay; assay type: functional; details: 10 µM
[5] = biological target: T2, Arginase-2, mitochondrial (Homo sapiens) (UniProt P78540); test: in vitro enzyme assay to detect the production of urea directly proportional to the activity of Arginase II; assay type: functional; details: 33.3 µM; further: in the data most compounds retested in dose-response had high values
T2 sequence (whole entry): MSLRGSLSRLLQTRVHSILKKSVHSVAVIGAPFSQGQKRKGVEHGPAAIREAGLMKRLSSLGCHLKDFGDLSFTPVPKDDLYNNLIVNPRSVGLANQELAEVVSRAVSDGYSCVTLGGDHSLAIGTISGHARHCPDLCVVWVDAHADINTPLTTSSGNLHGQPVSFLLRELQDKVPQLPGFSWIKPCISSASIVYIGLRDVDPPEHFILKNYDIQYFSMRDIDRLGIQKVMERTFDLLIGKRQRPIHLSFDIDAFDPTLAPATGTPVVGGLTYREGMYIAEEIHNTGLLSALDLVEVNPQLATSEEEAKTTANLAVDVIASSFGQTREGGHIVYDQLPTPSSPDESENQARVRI

[6] = biological target: T3, Proteasome subunit beta (Trypanosoma cruzi) (UniProt O96673); test: Trypanosoma cruzi proteasome chymotrypsin-like activity (TcProtChymo) assay.; further: in the data most compounds retested in dose-response had high values; assay type: functional; details: 9.37 µM
T3 sequence (whole entry): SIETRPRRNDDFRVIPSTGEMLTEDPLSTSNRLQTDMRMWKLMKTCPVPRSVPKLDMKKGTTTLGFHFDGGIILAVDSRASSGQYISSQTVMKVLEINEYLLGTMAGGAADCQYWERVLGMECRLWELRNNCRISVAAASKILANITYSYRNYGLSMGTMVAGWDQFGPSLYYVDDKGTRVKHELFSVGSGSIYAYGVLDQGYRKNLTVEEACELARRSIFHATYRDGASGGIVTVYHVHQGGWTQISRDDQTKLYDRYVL

[7] = species on record: Homo sapiens; test: To identify inhibition of the IFN signalling (Jak-Stat) pathway via expression of an eGFP reporter gene under the control of an IFN-stimulated response element (ISRE) containing MxA promoter.; assay type: functional; details: 30 µM
[8] = biological target: T4, Tyrosyl-tRNA synthetase, putative (Trypanosoma cruzi (strain CL Brener)) (UniProt Q4DSP6); test: Trypanosoma cruzi tyrosyl tRNA synthetase (TcYRS) _High Tyrosine SOP; assay type: functional; details: 30 µM; further: in the data most compounds retested in dose-response had high values
T4 sequence (whole entry): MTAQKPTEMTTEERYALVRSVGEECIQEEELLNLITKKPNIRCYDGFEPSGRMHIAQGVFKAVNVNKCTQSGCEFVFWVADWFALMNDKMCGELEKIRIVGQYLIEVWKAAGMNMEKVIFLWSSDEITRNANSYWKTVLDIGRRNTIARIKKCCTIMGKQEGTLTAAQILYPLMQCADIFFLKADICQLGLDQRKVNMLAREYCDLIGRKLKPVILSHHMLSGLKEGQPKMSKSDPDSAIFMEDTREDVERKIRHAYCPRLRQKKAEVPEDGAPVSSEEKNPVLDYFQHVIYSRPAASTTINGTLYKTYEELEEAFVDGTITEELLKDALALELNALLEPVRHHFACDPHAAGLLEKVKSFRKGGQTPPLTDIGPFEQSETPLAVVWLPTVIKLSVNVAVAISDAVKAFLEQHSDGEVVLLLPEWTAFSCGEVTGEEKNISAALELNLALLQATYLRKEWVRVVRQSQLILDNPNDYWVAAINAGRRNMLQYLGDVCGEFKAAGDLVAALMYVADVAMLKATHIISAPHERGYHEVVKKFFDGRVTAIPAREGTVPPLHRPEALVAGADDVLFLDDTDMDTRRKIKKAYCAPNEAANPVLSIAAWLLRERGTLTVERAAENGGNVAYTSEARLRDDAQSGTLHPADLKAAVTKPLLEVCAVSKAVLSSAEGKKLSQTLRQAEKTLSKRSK

[9] = biological target: T4, Tyrosyl-tRNA synthetase, putative (Trypanosoma cruzi (strain CL Brener)); test: Trypanosoma cruzi tyrosyl tRNA synthetase (TcYRS) SOP; assay type: functional; details: 30 µM
[10] = biological target: Chromo domain-containing protein 1 (Saccharomyces cerevisiae (strain ATCC 204508 / S288c) (Baker's yeast)) (UniProt P32657); test: ScCHD-1 Enzyme Inhibition Assay; assay type: functional; details: 30 µM; further: in the data most compounds retested in dose-response had high values
Chain of Chromo domain-containing protein 1 (Saccharomyces cerevisiae (strain ATCC 204508 / S288c) (Baker's yeast)) (P32657 whole entry, the tested form may be a part): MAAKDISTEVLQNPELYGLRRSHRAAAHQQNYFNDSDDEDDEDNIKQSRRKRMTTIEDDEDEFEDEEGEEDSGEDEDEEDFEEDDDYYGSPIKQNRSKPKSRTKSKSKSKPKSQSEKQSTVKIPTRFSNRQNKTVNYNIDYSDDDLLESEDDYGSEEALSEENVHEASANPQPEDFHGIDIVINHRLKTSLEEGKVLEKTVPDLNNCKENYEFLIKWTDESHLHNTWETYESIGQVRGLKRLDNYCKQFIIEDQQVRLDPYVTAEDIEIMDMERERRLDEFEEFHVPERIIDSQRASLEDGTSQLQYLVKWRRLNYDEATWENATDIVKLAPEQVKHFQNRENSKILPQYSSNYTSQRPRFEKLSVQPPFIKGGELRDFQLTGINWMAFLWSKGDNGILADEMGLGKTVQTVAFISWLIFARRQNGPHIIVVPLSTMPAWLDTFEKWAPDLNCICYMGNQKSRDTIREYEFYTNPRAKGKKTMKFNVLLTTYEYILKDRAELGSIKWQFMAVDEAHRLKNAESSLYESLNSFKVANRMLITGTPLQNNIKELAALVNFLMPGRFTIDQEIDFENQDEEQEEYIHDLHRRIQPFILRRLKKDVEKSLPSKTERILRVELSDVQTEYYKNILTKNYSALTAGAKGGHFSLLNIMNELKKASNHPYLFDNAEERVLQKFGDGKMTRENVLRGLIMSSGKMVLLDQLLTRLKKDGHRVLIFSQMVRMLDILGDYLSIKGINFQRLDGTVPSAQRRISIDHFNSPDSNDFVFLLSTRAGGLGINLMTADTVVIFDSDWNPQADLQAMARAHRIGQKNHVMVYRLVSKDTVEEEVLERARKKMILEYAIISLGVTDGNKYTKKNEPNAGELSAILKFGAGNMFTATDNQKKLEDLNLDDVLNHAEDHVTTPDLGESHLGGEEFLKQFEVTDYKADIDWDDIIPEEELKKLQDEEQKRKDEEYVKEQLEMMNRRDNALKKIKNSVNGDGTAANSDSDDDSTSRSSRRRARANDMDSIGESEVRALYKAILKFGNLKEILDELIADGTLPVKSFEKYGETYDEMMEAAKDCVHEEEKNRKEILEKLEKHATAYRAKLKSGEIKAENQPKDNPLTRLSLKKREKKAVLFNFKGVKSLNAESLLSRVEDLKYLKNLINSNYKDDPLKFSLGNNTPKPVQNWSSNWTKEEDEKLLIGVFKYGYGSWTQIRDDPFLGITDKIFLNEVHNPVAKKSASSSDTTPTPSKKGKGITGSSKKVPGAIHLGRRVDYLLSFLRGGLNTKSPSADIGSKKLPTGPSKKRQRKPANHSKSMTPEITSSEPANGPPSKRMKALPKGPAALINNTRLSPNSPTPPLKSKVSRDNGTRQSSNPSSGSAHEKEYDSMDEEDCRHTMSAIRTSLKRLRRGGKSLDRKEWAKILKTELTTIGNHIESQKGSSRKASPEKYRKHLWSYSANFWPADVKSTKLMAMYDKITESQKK

Chain of Protein translocase subunit SecA (Escherichia coli (strain K12)) (P10408 whole entry): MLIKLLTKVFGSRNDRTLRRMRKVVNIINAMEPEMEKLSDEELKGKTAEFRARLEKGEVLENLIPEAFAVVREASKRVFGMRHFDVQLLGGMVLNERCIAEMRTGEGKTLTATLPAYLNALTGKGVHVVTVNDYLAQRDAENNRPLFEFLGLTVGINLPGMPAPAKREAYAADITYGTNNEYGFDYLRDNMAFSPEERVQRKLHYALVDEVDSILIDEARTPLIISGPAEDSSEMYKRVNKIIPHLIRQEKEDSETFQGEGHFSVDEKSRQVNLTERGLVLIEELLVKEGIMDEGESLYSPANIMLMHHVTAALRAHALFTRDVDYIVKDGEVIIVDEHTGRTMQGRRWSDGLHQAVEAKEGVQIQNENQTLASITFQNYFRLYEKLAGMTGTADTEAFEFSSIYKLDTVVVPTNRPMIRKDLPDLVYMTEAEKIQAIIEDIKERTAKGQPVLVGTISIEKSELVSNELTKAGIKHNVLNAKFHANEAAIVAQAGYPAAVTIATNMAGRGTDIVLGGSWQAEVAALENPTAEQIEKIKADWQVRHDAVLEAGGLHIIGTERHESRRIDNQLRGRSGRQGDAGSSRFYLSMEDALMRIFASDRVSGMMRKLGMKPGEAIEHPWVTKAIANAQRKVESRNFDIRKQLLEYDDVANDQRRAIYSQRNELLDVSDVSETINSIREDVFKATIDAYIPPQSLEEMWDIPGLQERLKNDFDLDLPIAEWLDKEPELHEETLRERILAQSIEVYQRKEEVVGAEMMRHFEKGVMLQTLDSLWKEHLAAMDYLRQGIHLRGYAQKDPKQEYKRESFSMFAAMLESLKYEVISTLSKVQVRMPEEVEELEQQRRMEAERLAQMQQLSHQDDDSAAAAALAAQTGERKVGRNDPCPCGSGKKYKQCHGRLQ
Chain of Sialic acid-binding Ig-like lectin 9 (Homo sapiens) (Q9Y336 whole entry): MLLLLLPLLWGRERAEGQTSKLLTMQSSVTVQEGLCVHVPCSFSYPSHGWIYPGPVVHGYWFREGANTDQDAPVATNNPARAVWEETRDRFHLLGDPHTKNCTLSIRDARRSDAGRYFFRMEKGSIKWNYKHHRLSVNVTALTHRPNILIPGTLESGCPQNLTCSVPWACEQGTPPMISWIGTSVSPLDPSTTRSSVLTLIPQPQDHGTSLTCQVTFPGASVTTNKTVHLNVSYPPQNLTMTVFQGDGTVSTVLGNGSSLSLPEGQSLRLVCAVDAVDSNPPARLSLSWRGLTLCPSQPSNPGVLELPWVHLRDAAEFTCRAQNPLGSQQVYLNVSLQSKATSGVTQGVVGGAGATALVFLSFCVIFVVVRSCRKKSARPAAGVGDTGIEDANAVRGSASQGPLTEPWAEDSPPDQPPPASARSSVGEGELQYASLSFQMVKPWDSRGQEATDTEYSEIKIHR

Structure (SMILES) | Percent Effect [1] [%] | Percent Effect [2] [%] | Percent Effect [3] [%] | Percent Effect [4] [%] | Percent Effect [5] [%] | Percent Effect [6] [%] | Percent Effect [7] [%] | Percent Effect [8] [%] | Percent Effect [9] [%] | Percent Effect [10] [%]
COCC(=O)N1CCC2(CC1)CCN(Cc1ccccn1)C2=O | -4.26 | -3.9 | -5.87 | -2.24 | -3.64 | 1.5 | -7.24 | -2.63 | -5.13 | 0.829
COC[C@@]12CC[C@@H](N3CCOCC3)C[C@H]1CCN(c1ncccn1)C2 | -6.56 | 13.5 | 17.1 | 6.5 | 19.9 | 14.7 | 0.0489 | 4.79 | 12.2 | 88.3
Cc1cnn(CC2CCCCN2Cc2cc(C)on2)c1 (stereo not given) | -1.2 | 10.3 | 3.02 | -0.282 | -0.82 | 1.45 | 8.23 | 1.44 | 10.8 | -2.89
Fc1ccc(-c2n[nH]cc2-c2ccnc(NCCN3CCCC3)n2)cc1 | -1.15 | 8 | -4.6 | -8.23 | -7.98 | 15.3 | 5.44 | -5.79 | 0 | -21.2
Cc1[nH]c2ccccc2c1-c1ccnc(NCCN2CCOCC2)n1 | -1.25 | 5.33 | -2.88 | -7.83 | -7.54 | 14.8 | 21.5 | -1.58 | -2.56 | -15.1
O=C1CCC2(CCCN(CCc3ccccc3)C2)N1Cc1cccnc1 (stereo not given) | -0.897 | 22.1 | -2.1 | -2.44 | 2.28 | 18.8 | 4.75 | 12.6 | 10 | -8.73
Cc1ccc(-c2nc(CN3CCc4c(ncn4C)C3)cs2)o1 | -4.38 | 2.56 | -16.5 | 11.9 | -6.56 | 24.3 | 2.62 | 11 | 18.1 | 37.3
CN(C)c1ncccc1CNS(=O)(=O)c1ccccc1F | -0.976 | 15.6 | -3.68 | -3.17 | 2.66 | 13.3 | 19.8 | 4.9 | 11.8 | -9.97
CCC1=N[C@@]2(CC[C@@H]3CN(C(=O)NCc4ccccc4)C[C@@H]32)C(=O)N1C | -5.59 | -6.49 | -0.715 | -3.02 | -2.02 | 5.21 | 6.81 | 1.58 | -10.3 | 0.585
CCn1nc(C)c(CCNC(=O)C2CCCN(C(=O)N(C)C)C2)c1C (stereo not given) | -5.72 | 0 | -0.0434 | -2.04 | 1.05 | 14.6 | 8.52 | 3.72 | 4.88 | -3.32
CCC(=O)N(C)CC(=O)Nc1ccc(Br)cn1 | -6.29 | 2.67 | 0.577 | -4.22 | 1.77 | 6.87 | 8.04 | -0.526 | 2.56 | -5.17
Cc1cc(-c2nn(C)c(Cl)c2CN2CCOCC2CC(=O)O)no1 (stereo not given) | -6.59 | 10.8 | 10.3 | 5.92 | 15.7 | 12.2 | 22.2 | 7.98 | 12.2 | -0.504
COc1ccc(F)cc1CN1CCCC(c2cc(C(N)=O)[nH]n2)C1 (stereo not given) | -3.96 | 5.33 | 5.92 | 1.81 | -2.22 | 1.61 | 8.51 | 3.68 | 5.13 | -9.49
c1ccc(-n2ncc(CNC3CCc4ncnn4C3)n2)cc1 (stereo not given) | -1.79 | 10.3 | 0.298 | 1.03 | 4.51 | 3.16 | 10 | 1.44 | 8.43 | 1.52
CN(Cc1ccsc1)C(=O)CN1CCOC(Cn2cccn2)C1 (stereo not given) | -9.25 | 7.79 | -1.67 | -1.49 | -0.615 | -3.51 | 19.9 | 0 | -16.5 | -7.08
c1ccc(CN2CCc3nnc(CN4CCCCC4)n3CC2)nc1 | -8.66 | 1.3 | -4.58 | -3.41 | -4.86 | 18.1 | 0.921 | 0.526 | 2.56 | -0.472
Cc1cc(C(=O)NCCn2nc3ccccn3c2=O)[nH]n1 | 0.567 | 12.8 | -9.12 | -3.1 | 0 | 16.8 | 8.57 | 1.44 | 18.1 | -7.79
CC(C)NC(=O)N1CCN(Cc2ccccn2)CC2(CC(=O)N(C)C2)C1 (stereo not given) | -6.73 | 11.7 | 1.64 | -0.563 | -2.28 | 2.49 | 13.5 | 0 | 0 | -7.79
CCN(CC)C1CCN(C(=O)NCc2nncn2CC)CC1 | -3.6 | 13.3 | -2.94 | 3.41 | 3.55 | 12 | 21.2 | 0.526 | 7.69 | -11.2
